Screens (PubChem BioAssay)
Rows were chosen to be rich in hits. Some 11% of all compounds tested hit in one or more screens of this group.
Pf growth 48h: P. falciparum growth inhibition at 48 hours (one generation); P. falciparum luciferase growth in erythrocytes, 48 h; Potency, µM (highest dose often 28.7 µM), inactives show top-dose activity change, negative = inhibition, hits mostly inhibitors; 310,000 compounds, 5.9% hits; AID 504832; note: % is set by controls: 0 for no effect and ±100 for the full control effect
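First compound was added to culture medium, then infected red cells at 0.1% parasitemia and 2% hematocrit (final). After incubation at 37 C under 5% CO2, luciferase detection reagent was dispensed and light output recorded.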
Pf growth 96h: P. falciparum growth inhibition at 96 hours. P. falciparum luciferase reporter growth, 96 h. Potency, µM (titrated, usually from 28.7 µM), for inactives: top-dose activity change, negative = inhibition, most hits filed as inhibitors. 320,000 compounds, 6.9% hits. AID 504834; note: % is set by controls: 0 for no effect and ±100 for the full control effect
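Plates of compound plus infected erythrocytes (2% hematocrit, 0.05% parasitemia final) incubate 96 hours, 37 C, 5% CO2. Detection reagent added; reduced luminescence from the parasites' luciferase reporter flags inhibition.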
VACV mCherry inh: inhibitors of vaccinia virus infection (mCherry reporter signal); Potency, µM (series often up to 36.5 µM), without a hit: at the highest dose activity change, negative = inhibition, usual class: inhibitors; 310,000 compounds, 0.63% hits; Vaccinia virus mCherry reporter infection, fluorescence; AID 720579; calls by dose curve; tested in A549 cells; note: % is set by controls: 0 for no effect and ±100 for the full control effect; nearly all actives have a fitted effect of over 35% in size
Vaccinia Venus: inhibitors of vaccinia virus (Venus reporter) | Potency, µM (doses to about 36.5 µM), for the others: at the top dose activity change, negative = inhibition, actives largely listed as inhibitors | Vaccinia virus Venus reporter expression, fluorescence | 330,000 compounds, 0.46% hits | AID 720580; calls by dose curve; tested in A549 cells; note: % is set by controls: 0 for no effect and ±100 for the full control effect; nearly all actives have a fitted effect of over 30% in size
NS1 function inh: inhibitors of influenza NS1 protein function. 270,000 compounds, 0.4% hits. Potency, µM (highest dose often 46.1 µM), without a hit: at the top dose activity, positive = more growth; calls by dose curve; note: actives are rising curves; nearly all actives have a fitted effect of over 50% in size
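Recovery from NS1-induced slow growth read by OD600 in budding yeast switched to galactose assay medium (pH 6.0, -URA) at 1:100 dilution. Compound 23 nl per well; the matching strain lacking NS1 serves as control.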
HCV inh: HCV inhibition | Huh7.5.1 HCVcc-Cre infection, luciferase reporter, 44 h | 340,000 compounds, 3.4% hits | AID 651820 | Potency, µM (highest dose often 41.8 µM), without a hit: at the top dose activity change, negative = inhibition, most hits filed as inhibitors; note: % is set by controls: 0 for no effect and ±100 for the full control effect
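Infectious HCVcc-Cre (~0.5 moi) was added to cells just after compound, with cells seeded 4 h earlier at 1,000 per well. Luciferase activity after 44 h culture reported infection; substrate was incubated 15 min at room temperature before reading.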
Numbers without * were called inactive; i = inactive; ? = inconclusive; . = no result given; [ ] = another dose, or the depositor's remark. Unless noted, calls come from the whole dose curve; as a rule, active = well fitted inhibition curve with a large enough effect; inconclusive = small, poorly fitted or top-dose-only effect, or another doubt; inactive = no such curve, though single readings can be large or run the other way. Potency is the fitted concentration of half-maximal effect.

SMILES	Pf growth 48h	Pf growth 96h	VACV mCherry inh	Vaccinia Venus	NS1 function inh	HCV inh
CC(=O)OC1C(=O)[C@]2(C)C(O)CC3OC[C@]3(OC(C)=O)C2[C@@H](OC(=O)c2ccccc2)[C@]2(O)CC(O)C(C)=C1C2(C)C (stereo partly drawn)	.	.	?	1%	.	.
O=C(NC(c1ccccc1)c1ccccc1)C1CCCC1	-24%	62%	i	-6%	1%	3%
CC(=O)c1ccc(S(=O)(=O)N2CCc3ccccc3C2)cc1	13%	?	-21%	-13%	-3%	-11%
CCOC(=O)C1CCCN(C(=O)c2ccccc2NC(C)=O)C1 (stereo not drawn)	-3%	.	-4%	2%	1%	6%
COc1cc(NC(=O)c2ccccc2)c(OC)cc1Cl	11%	-19%	.	?	-13%	?
O=c1c2ccccc2nnn1CSc1nnc(-c2cccnc2)n1-c1ccccc1F	?	0%	.	-3%	10%	3%
Cc1cc(/C=C2\SC(=O)NC2=O)c(C)n1-c1ccc(N2CCOCC2)cc1	10µM*	?	i	-20%	0%	0%
CCOC(=O)c1c(NC(=O)CSc2nnc(-c3c[nH]c4ccccc34)n2CCOC)sc2c1CCCCC2	?	9.3µM*	?	?	24%	6.3µM*
CC[C@]12c3[nH]c4ccc(OC)cc4c3CCN1C(=O)C(CC(=O)NCC13CC4CC(CC(C4)C1)C3)C[C@@H]2C(=O)N1CCN(C(=O)c2ccco2)CC1 (stereo partly drawn)	.	.	-7%	0%	.	0%
CCOC(=O)C1CCN(S(=O)(=O)c2cc(Br)cc3c2N(C(=O)C2CC2)CC3)CC1	8.3µM*	-1%	-18%	-11%	-72%	12%
COc1ccccc1NC(=O)c1ccc2c(c1)OCO2	98%	?	-11%	4%	-4%	7%
CCN(Cc1ccc(OC)c(F)c1)C(=O)c1oc2ccccc2c1COC	-15%	?	-13%	2%	-15%	-26%
O=C(CCNC(=O)c1ccccc1)NC1CCCc2ccccc21 (stereo not drawn)	?	0%	i	-8%	.	-4%
CN(C)S(=O)(=O)c1ccc(C(=O)OCC(=O)NC(=O)NCc2ccccc2)cc1	.	-5%	.	.	-5%	3%
NS(=O)(=O)c1ccc(CCNc2ccn3nc(-c4cccc(C(F)(F)F)c4)cc3n2)cc1	.	.	8.9µM*	?	.	.
Cc1ccc(OCC(=O)N2CCN(c3nnc(-c4ccccc4)c4ccccc34)CC2)cc1	.	-39%	.	.	-15%	?
Cc1nn(C(C)C(=O)NC2CC2)c(=O)c2nn(-c3ccccc3)c(C)c12 (stereo not drawn)	7%	?	-15%	-21%	10%	18%
NC(=O)c1ccsc1NC(=O)CSc1nnc(C2CC2)n1Cc1ccccc1	-10%	-8%	.	-18%	1%	-4%
O=c1cc(CN2CCN(Cc3ccccc3)CC2)c2cc(Cl)ccc2o1	0%	?	-9%	-2%	3%	12%
COc1cc(/C=C/C(=O)OCC(=O)N2CC(C)OC(C)C2)ccc1OCC#N (stereo not drawn)	.	.	-10%	-8%	.	.
O=C1NC(=S)S/C1=C1\Sc2ccccc2N1CCCS(=O)(=O)O	7%	7.4µM*	i	-10%	-2%	22%
COc1ccc([C@H]2N[C@]3(CCCN(Cc4ccc(F)cc4)C3=O)[C@H]3C(=O)N(Cc4ccccc4)C(=O)[C@@H]23)cc1	.	.	-23%	?	.	.
O=c1[nH]ccc2c([N+](=O)[O-])cccc12	18%	32%	-8%	-6%	-1%	5%
CCc1cccc2sc(NC(=O)c3ccc(N4C(=O)CCC4=O)cc3)nc12	20%	12%	-8%	-6%	-7%	-20%[8.37 µM]
CCC(CC)C1=NN2C(=N)/C(=C/c3ccc(OC(=O)c4ccco4)cc3)C(=O)N=C2S1	9%	20%	5%[7.34 µM]	0%[7.34 µM]	8%	11%
SMILES	Pf growth 48h	Pf growth 96h	VACV mCherry inh	Vaccinia Venus	NS1 function inh	HCV inh
Cc1cccc(C)c1NC(=O)CN(C)CC(=O)Nc1ccccc1Oc1ccccc1	?	12µM*	i	-12%	.	3%
CNC(=S)N(CCc1c(C)[nH]c2ccc(C)cc12)Cc1cc(OC)c(OC)c(OC)c1	0%	10µM*	?	-17%	8%	-28%
CSc1ccccc1NC(=O)Cc1ccccc1	-9%	13%	-10%	-8%	-6%	-1%
O/N=C/c1cc2ccccc2n1Cc1ccccc1F	2.6µM*	15%	.	.	5%	-9%
CCCCn1cnc2c(SCc3ccc([N+](=O)[O-])cc3)nc(N)nc21	.	.	4µM*	?	.	?
O=C(CCN1CCCO1)NC1CCCc2c1cnn2-c1ccccc1F (stereo not drawn)	0%	?	.	.	12%	-20%
CN(C)C1C(=O)C(C(N)=O)=C(O)C2(O)C(=O)C3=C(O)c4c(O)cccc4C(C)(O)C3CC12 (stereo not drawn)	?	0.93µM*	-6%	-15%	4%	20%
COc1c2ccccc2nc2ccccc12	2.1µM*	125%	8%	4%	-110%	-24%
CCOC(=O)c1c(NC(=O)c2ccc(C)cc2)sc2c1CCCCC2	.	.	-3%	5%	.	.
COc1cc(CN(C(=O)c2ccco2)c2ccc(C)cc2)ccc1O	12µM*	?	.	.	-4%	4%
COc1cccc(-n2c(SCC(=O)NC3CCCC3)nnc2-c2ccco2)c1	2.1µM*	-2%	?	-30%	-20%	13%
CCOc1ccc(NC(=O)CSc2nc3ccccc3nc2N2CCCC2)cc1	-17%	12µM*	i	-4%	4%	-10%
Cc1cccc(-n2c(SCC(=O)NC3CCCC3)nnc2-c2ccoc2C)c1	13µM*	22%	.	.	-7%	-12%
COc1ccc(-n2cnc3cc(NS(=O)(=O)c4ccc(C)cc4)ccc32)cc1	.	?	.	.	6%	.
CCN1C(=O)C(CC(=O)Nc2ccc(OC)cc2)N(Cc2ccc(OC)c(OC)c2)C1=S (stereo not drawn)	10µM*	?	-4%	-20%	0%	-1%
Cc1cc(C)c2nc(NC(=O)[C@@H](NC(=O)c3cccc(S(=O)(=O)N4CCOCC4)c3)C(C)C)sc2c1	9.3µM*	6.6µM*	?	?	6%	?
Cc1c(C(=O)Nc2ccccc2)oc2c1C(=O)CC(C)(C)C2	24%	.	.	.	-98%	-18%
Cn1c(=O)c2ncn(CC(=O)Nc3cccc(-c4nc5ccccc5s4)c3)c2n(C)c1=O	171%	31%	i	-6%	-59%	10µM*
C1=C(c2c[nH]c3ccccc23)CCNC1	9.3µM*	6%	.	.	-18%	.
CCCCn1cnc2c(SCc3cccc(F)c3)nc(N)nc21	.	.	-3%	-2%	.	?
CCN(CCCNC(=O)CSc1cc(=O)n(C)c2ccccc12)c1ccccc1	.	.	-15%	-12%	.	.
CC(C)Nc1nc(NC(C)C)nc(C(=O)OCCO)n1	.	59%	-12%	-12%	1%	11%
CCOc1ccc(CNc2ccc3c(c2)ncn3C)cc1	-13%	10µM*	-5%	-8%	-7%	-3%
CC(C)(C)N1C(=O)[C@H]2[C@@H](c3ccc(Br)cc3)N3C(=O)N(c4ccccc4)C(=O)[C@@]3(C)[C@H]2C1=O	?	13µM*	i	-2%	3%	22%
